Measured values: the supplement of paper PMC11006884
Of roughly 6,500 targets only a part is listed; those with a hit were picked by preference. About 2% of all pairs of compound and target were hits. A number with no mark means an inactive call.

Compound: COC(=O)C#Cc1ccccc1 [methyl 3-phenylpropiolate]
Experiment: log2 ratio of iodoacetamide-alkyne labeling of the cysteine site, DMSO over compound (competition); higher = stronger covalent engagement of the cysteine by the compound, active = 1 or more
Settings: 500 µM; treatment time 1 h; system: HEK293T cell lysate
Summary of the method: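 HEK293T lysate at 2 mg/mL was treated with vehicle or electrophile (500 µM) for 1 h at ambient temperature, then labelled with iodoacetamide alkyne (1 h), clicked to sCIP-TMT reagents, pooled, digested with trypsin overnight at 37 °C, enriched on streptavidin and eluted with acid. Peptides were analysed by Orbitrap Eclipse LC-MS/MS with FAIMS and quantified in FragPipe, using duplicate channels and three replicates, with cysteines quantified in only one replicate excluded. The log2 competition ratio for each cysteine is the mean control-channel reporter intensity divided by the mean compound-channel reporter intensity.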

Chain of UniProt Q96B54 (Q96B54 whole entry, looked up): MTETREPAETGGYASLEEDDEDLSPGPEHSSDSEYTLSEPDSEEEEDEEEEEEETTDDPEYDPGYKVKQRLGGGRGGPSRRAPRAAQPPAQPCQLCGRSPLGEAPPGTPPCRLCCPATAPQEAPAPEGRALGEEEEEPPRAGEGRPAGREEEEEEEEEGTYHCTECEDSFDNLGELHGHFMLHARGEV
Chain of UniProt Q5VUA4 (Q5VUA4 whole entry, looked up): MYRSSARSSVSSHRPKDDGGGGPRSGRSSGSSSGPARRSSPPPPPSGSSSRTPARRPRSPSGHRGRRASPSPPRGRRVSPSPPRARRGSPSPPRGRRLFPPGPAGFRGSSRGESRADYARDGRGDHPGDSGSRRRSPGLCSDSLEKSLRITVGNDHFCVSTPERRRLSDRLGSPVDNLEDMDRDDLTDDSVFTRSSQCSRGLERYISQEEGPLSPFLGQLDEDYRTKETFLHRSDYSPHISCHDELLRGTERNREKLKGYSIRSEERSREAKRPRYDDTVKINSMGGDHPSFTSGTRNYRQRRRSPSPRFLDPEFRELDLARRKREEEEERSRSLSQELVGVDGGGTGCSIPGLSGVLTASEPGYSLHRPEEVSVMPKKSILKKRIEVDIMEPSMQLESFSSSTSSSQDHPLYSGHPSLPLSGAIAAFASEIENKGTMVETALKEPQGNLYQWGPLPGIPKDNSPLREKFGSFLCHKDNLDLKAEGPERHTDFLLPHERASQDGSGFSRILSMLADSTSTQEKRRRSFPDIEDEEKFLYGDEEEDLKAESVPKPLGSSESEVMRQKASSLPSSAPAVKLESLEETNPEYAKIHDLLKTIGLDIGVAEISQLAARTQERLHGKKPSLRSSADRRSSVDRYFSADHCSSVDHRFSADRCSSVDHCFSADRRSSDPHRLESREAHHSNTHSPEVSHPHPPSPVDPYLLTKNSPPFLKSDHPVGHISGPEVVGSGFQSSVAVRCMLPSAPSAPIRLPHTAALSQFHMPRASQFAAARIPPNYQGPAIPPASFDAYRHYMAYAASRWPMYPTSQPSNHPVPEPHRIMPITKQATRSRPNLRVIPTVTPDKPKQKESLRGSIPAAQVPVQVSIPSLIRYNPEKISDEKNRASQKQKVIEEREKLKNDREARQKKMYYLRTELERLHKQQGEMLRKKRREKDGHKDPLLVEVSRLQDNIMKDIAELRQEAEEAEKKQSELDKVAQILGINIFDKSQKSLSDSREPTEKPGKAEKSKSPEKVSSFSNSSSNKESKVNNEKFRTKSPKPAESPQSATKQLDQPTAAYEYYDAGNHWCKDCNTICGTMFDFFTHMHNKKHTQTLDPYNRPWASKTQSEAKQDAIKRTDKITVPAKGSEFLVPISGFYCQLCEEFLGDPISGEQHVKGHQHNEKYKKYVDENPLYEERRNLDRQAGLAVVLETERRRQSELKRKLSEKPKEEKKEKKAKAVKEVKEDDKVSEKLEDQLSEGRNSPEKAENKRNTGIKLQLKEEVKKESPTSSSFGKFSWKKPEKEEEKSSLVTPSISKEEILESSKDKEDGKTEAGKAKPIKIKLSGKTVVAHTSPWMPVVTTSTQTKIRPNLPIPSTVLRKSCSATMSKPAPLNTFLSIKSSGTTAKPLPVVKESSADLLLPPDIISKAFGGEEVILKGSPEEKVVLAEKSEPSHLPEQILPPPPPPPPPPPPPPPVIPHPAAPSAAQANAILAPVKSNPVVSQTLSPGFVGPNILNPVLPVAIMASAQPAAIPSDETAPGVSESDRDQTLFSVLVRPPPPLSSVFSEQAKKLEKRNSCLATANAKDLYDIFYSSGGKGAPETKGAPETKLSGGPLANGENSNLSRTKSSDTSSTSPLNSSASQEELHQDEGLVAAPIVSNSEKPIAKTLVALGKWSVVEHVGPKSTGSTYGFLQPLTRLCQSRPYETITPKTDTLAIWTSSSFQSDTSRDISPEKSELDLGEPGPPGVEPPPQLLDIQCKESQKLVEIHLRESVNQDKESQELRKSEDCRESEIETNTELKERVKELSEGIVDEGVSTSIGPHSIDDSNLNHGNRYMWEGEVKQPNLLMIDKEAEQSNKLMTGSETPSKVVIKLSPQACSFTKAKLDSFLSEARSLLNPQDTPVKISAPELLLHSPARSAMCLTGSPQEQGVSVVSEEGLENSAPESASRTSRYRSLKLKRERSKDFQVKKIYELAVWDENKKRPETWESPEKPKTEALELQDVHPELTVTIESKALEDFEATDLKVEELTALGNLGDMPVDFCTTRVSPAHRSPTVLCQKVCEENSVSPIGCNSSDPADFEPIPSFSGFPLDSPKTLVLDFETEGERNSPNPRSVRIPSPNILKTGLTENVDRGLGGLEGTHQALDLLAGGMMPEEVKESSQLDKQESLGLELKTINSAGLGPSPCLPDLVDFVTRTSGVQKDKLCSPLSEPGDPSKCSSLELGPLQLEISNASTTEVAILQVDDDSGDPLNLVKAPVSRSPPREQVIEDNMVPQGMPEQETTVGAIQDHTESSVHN
Chain of UniProt Q9BQE3 (Q9BQE3 whole entry, looked up): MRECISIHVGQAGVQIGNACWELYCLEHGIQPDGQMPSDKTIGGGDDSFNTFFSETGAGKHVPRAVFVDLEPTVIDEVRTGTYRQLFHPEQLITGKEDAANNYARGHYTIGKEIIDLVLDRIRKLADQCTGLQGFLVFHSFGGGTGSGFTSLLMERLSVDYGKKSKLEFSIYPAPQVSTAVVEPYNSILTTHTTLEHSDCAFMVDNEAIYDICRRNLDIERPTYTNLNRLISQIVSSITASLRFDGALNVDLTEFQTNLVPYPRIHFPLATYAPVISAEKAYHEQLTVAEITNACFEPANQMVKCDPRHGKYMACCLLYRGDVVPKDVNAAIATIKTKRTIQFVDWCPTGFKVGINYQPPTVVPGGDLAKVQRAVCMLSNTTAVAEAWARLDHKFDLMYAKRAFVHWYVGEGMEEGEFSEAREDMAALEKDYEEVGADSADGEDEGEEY
Chain of UniProt Q99497 (Q99497 whole entry, looked up): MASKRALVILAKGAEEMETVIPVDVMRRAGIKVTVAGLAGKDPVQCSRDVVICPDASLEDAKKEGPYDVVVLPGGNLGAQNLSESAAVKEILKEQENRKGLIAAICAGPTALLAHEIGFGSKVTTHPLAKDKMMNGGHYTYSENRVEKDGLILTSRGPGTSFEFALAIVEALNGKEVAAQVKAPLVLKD
Chain of UniProt Q96R06 (Q96R06 whole entry, looked up): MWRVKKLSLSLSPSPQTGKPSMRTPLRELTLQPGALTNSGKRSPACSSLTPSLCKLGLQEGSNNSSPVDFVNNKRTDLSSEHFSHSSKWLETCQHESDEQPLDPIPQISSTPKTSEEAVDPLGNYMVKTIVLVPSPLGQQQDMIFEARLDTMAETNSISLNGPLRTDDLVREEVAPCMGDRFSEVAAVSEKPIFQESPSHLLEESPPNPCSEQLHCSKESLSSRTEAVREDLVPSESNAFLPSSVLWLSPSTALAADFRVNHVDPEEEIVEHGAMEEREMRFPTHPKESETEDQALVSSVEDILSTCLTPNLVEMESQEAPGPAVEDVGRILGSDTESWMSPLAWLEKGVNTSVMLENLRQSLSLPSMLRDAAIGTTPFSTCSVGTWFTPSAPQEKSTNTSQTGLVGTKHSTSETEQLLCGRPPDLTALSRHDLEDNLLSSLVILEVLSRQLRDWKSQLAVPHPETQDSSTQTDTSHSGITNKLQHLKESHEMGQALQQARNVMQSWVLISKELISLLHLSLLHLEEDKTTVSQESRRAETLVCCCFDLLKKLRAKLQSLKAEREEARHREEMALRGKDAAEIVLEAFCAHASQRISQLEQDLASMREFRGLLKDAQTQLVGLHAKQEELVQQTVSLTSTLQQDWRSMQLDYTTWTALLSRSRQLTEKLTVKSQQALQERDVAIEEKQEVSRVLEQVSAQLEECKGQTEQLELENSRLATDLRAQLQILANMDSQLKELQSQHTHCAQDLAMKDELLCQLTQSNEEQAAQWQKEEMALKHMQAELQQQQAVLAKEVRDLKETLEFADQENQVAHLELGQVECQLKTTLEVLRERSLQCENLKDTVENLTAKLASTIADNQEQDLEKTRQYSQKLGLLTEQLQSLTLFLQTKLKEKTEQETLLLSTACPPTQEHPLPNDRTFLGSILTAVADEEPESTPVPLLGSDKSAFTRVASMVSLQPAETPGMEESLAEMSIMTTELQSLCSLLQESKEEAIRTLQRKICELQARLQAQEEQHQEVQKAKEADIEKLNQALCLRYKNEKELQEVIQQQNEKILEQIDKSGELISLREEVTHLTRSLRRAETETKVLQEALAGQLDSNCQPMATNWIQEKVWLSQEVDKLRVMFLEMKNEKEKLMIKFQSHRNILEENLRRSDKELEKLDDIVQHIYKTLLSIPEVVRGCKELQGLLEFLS

With CCT7 C29 (UniProt Q99832) the “log2 ratio of iodoacetamide-alkyne labeling” value (“log2 ratio” below) was 1.51 (active).
UniProt Q7Z2T5_C239 was tested, and the “log2 ratio” value was 1.28 (active).
In the case of NEK9 C25 (UniProt Q8TD19), the “log2 ratio” value is reported as 1.21 (active).

CEP128 C915 (UniProt Q6ZU80) and UniProt Q8NFC6_C2164 are within 0.2 log units of each other in “log2 ratio” value: 0.335 for the first, 0.286 for the second.

SECISBP2 C719 (UniProt Q96T21) and UniProt Q9BSH4_C256 are within 0.2 log units of each other in “log2 ratio” value: -0.258 for the first, -0.207 for the second.

SPAG5 C1035 (UniProt Q96R06) and RDH10 C272 (UniProt Q8IZV5) are within 0.2 log units of each other in “log2 ratio” value: 0.251 for the first, 0.324 for the second.

First: HEATR6 C360 (UniProt Q6AI08)
Second: OSBPL9 C720 (UniProt Q96SU4)
The “log2 ratio” value of the first is higher: 0.657 for the first, -0.0484 for the second.

ZNF428 C114 (UniProt Q96B54) and PARK7 C53 (UniProt Q99497) are within 0.2 log units of each other in “log2 ratio” value: 0.0848 for the first, -0.0888 for the second.

ZNF318 C1559 (UniProt Q5VUA4) and FAF2 C194 (UniProt Q96CS3) are within 0.2 log units of each other in “log2 ratio” value: 0.605 for the first, 0.689 for the second.

First: LGMN C219 (UniProt Q99538)
Chain of UniProt Q99538 (Q99538 whole entry): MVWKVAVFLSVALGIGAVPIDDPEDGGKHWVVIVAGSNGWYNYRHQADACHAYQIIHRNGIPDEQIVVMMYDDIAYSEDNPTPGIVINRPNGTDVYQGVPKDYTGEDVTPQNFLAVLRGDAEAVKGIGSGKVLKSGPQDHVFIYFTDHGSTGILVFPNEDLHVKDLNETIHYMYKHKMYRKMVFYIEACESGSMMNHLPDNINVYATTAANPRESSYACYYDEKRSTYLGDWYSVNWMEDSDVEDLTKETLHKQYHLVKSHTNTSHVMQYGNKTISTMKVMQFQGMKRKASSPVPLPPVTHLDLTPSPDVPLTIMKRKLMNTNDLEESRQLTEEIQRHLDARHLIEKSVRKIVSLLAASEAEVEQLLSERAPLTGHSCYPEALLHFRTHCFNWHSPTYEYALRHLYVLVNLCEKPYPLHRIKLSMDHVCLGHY
Second: PYCR2 C262 (UniProt Q96C36)
Chain of UniProt Q96C36 (Q96C36 whole entry, looked up): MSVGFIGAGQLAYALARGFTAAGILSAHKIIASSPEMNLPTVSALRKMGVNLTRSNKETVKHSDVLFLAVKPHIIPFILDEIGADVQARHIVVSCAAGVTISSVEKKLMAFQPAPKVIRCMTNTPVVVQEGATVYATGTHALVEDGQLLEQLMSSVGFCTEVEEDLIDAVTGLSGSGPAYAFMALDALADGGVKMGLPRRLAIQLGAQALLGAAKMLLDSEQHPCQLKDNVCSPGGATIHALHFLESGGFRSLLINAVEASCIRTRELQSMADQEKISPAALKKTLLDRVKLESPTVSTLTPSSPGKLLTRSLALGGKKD
The “log2 ratio” value of the first is higher: 0.865 for the first, 0.538 for the second.

Compared with SMARCC1 C164 (UniProt Q92922), TBC1D15 C686 (UniProt Q8TC07) is higher in “log2 ratio” value: 0.146 for the first, 0.635 for the second.

TUBA1C C295 (UniProt Q9BQE3) and ARID2 C1512 (UniProt Q68CP9) are within 0.2 log units of each other in “log2 ratio” value: 0.453 for the first, 0.438 for the second.

With CAND1 C413 (UniProt Q86VP6) the “log2 ratio” value was 0.304.
